From PubChem BioAssay
In the library only some 21% were active in any assay of this set; here they are far more common.
NS1 function inh: qHTS Assay for Inhibitors of Influenza NS1 Protein Function; AID 2326, 2010; Potency, µM (highest dose often 46.1 µM), for inactives: at the highest dose activity, positive = more growth; 270,000 compounds, 0.4% hits; calls by dose curve; further: potency means the concentration at half of the fitted maximal effect; actives are rising curves; nearly all actives have a fitted effect of over 50% in size
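Read-out: OD600 growth recovery of NS1-expressing budding yeast. Cells grown overnight at 30C in -URA glucose medium, washed, resuspended and diluted 1:100 in 2% galactose assay medium, pH 6.0. Same strain lacking NS1 served as positive control.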
Shiga inhibitor: A qHTS for Small Molecule Inhibitors of Shiga Toxin. Vero cells, Shiga toxin protein synthesis inhibition reporter. inhibition, % at 38.7 µM. 290,000 compounds, 9.2% hits. AID 2315, 2010; in the data active means inhibition mostly above about 28%, no sharp cut-off; inactive means mostly below about 43%; further: 0% is about no effect
Pf growth 48h: Primary qHTS for delayed death inhibitors of the malarial parasite plastid, 48 hour incubation. P. falciparum luciferase growth in erythrocytes, 48 h. Potency, µM (top dose mostly 28.7 µM), inactives show at the highest dose activity change, negative = inhibition, actives largely listed as inhibitors. 310,000 compounds, 5.9% hits. AID 504832, 2011; further: potency means the concentration at half of the fitted maximal effect; on the % scale 0 is the no-effect control and ±100 the full control effect
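Luminescence readout; reporter = integrated firefly luciferase in P. falciparum. RBC culture at 2% hematocrit, 0.1% parasitemia final, 37 C/5% CO2; decreased signal taken as growth inhibition.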
SARS PLP yeast: qHTS of Yeast-based Assay for SARS-CoV PLP; S. cerevisiae expressing SARS-CoV PLpro, growth rescue; Potency, µM (top dose mostly 32.9 µM), without a hit: at the top dose activity, positive = growth rescue, actives largely listed as activators; 330,000 compounds, 0.19% hits; calls by dose curve; further: potency means the concentration at half of the fitted maximal effect; 0% is about no effect; nearly all actives have a fitted effect of over 55% in size
Pf growth 96h: Primary qHTS for delayed death inhibitors of the malarial parasite plastid, 96 hour incubation; P. falciparum luciferase reporter growth, 96 h; Potency, µM (series often up to 28.7 µM), for the others: at the highest dose activity change, negative = inhibition, actives largely listed as inhibitors; 320,000 compounds, 6.9% hits; further: potency means the concentration at half of the fitted maximal effect; on the % scale 0 is the no-effect control and ±100 the full control effect
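Compounds incubated with erythrocytes infected by luciferase-expressing P. falciparum (2% hematocrit, 0.05% parasitemia final) for 96 hours, 37 C in 5% CO2. Growth inhibition scored as decreased luciferase luminescence.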
CHX counter: Cycloheximide Counterscreen for Small Molecule Inhibitors of Shiga Toxin; cell reporter, cycloheximide protein synthesis inhibition counterscreen; max response, %; 300,000 compounds, 12% hits; AID 2314, 2010; in the data active means max response mostly above about 13%, no sharp cut-off; inactive means mostly below about 14%; further: read at 38.3 µM for the half of the compounds with a filed dose; 0% is about no effect
Numbers without * were called inactive; i = inactive; ? = inconclusive; · = not tested or not shown; [ ] = remark or other dose. Unless noted, the call rests on the fitted dose curve; in most records, active means well fitted inhibition curve with a large enough effect; inconclusive means small, poorly fitted or top-dose-only effect, or another doubt; inactive means no such curve, though single readings can be large or run the other way.

SMILES	NS1 function inh	Shiga inhibitor	Pf growth 48h	SARS PLP yeast	Pf growth 96h	CHX counter
COc1ccccc1/C=C1\SC(=S)N(CCC(=O)N2CCCCC2CCO)C1=O (stereo not drawn)	3.9%	-1.7	?	1.6%	?	-4.8
Cc1ccccc1OCC(=O)NCC1CCCO1 (stereo not drawn)	-5.4%	66.8	7.3%	-2.0%	?	1.1
COc1cc(SC#N)ccc1N=Cc1c(C)[nH]n(-c2ccc(Cl)cc2)c1=O	0.9%	-11.3	2.08µM*	-6.8%	2.08µM*	0.4
CC(=O)c1ccc(OCc2cc(C(=O)N(C)C3CCOC3)no2)cc1 (stereo not drawn)	1.8%	-8.0	4.8%	-0.3%	11.7µM*	3.5
c1ccc2c(c1)OCCOCCOCCOCCOCCOc1ccccc1OCCOCCOCCO2	-34.7%	-3.5	?	-14.3%	7.38µM*	-0.6
CCCN(CC(=O)Nc1ccccc1OC)C(=O)CSc1nc(C)cc(C)n1	·	·	13.7%	6.3%	10.7%	·
CCOCC(=O)Nc1ccc(S(=O)(=O)Nc2nccs2)cc1	0.0%	-9.7	-4.5%	-3.3%	11.7µM*	-1.5
Cc1cccc(C)c1NC(=O)CN(C)C(=O)C1=COCCO1	·	·	-4.1%	-2.6%	?	·
CC(C)(C)N(NC(=O)Nc1ccc(Cl)c(Cl)c1)C(=O)c1ccccc1	12.4%	10.5	11.7µM*	-0.2%	?	-2.2
Cc1ccc(S(=O)(=O)N2CCOCC2)cc1NC(=O)CSc1nnnn1C1CCCC1	·	·	6.2%	-1.1%	-21.5%	·
Clc1ccc2[nH]c3c(NCCN4CCOCC4)ncnc3c2c1	-0.8%	24.5	3.7µM*	-1.1%	30.1%	6.6
COc1ccc(-c2c(-c3ccc(OCC(=O)NN)cc3O)n[nH]c2C)cc1OC	?	-4.0	?	7.5%	?	-1.7
O=C(Nc1ccccc1)C1CCCN1S(=O)(=O)c1ccc(Br)cc1 (stereo not drawn)	0.9%	-5.1	-29.7%	-2.7%	1.8%	0.6
COc1cc(OC)cc(C(=O)NCC(=O)OC(C)C(=O)NC(C)C2CC3CCC2C3)c1 (stereo not drawn)	·	·	·	5.5%	·	·
CCN(CC(=O)Nc1cccc(S(=O)(=O)N2CCOCC2)c1)Cc1ccccc1	·	·	?	7.4%	?	·
Cc1ccc(NC(=O)Nn2cnnc2)cc1Cl	3.7%	-2.7	6.7%	1.5%	?	-1.1
C/C(=N/NC(=O)CN(c1ccccc1)S(=O)(=O)c1ccccc1)c1ccccc1O	-7.0%	4.9	?	5.1%	?	-1.0
O=C(Nc1cccc(F)c1)Nc1ccccn1	-20.5%	60.7*	97.9%	2.1%	·	49.5*
Cc1ccc2nc(-c3ccc(NC(=O)COC(=O)c4ccc([N+](=O)[O-])o4)cc3)sc2c1	-7.9%	90.9*	225.1%	1.0%	223.2%	53.1*
NNC(=O)c1cc2c(s1)-c1cc(Cl)ccc1SC2	?	39.1	9.28µM*	-0.9%	-3.8%	27.9*
COC(=O)C(Cc1ccccc1)NC(=O)COc1ccc(C(C)(C)C)cc1 (stereo not drawn)	-87.3%	-10.4	·	-31.3%	24.9%	-3.3
Cc1ccc(C(=O)NCCc2ccc(S(N)(=O)=O)cc2)cc1[N+](=O)[O-]	·	-8.7	-20.8%	0.4%	-22.6%	-3.4
O=C1C(=O)c2ccccc2C(O)=C1C(CCc1ccccc1)C1=C(O)c2ccccc2C(=O)C1=O	-38.3%	·	·	·	·	·
O=C(NCc1cnn(-c2ccc(F)cc2)c1)C1CCC(=O)N(C2CC2)C1 (stereo not drawn)	0.2%	-5.7	7.8%	-3.7%	-15.2%	12.8
CN(CC(=O)Nc1ccc(F)cc1)C(=O)COC(=O)/C=C/c1ccccc1[N+](=O)[O-]	·	·	-7.7%	-0.2%	-7.1%	·
SMILES	NS1 function inh	Shiga inhibitor	Pf growth 48h	SARS PLP yeast	Pf growth 96h	CHX counter
CCOc1ccc(/C=C/C(=O)c2c(O)c3ccccc3oc2=O)cc1	11.0%	-7.5	25.5%	-1.9%	105.6%	-2.0
Cc1ccc(OCC(=O)NC2CCSc3ccccc32)cc1 (stereo not drawn)	·	·	9.1%	-7.0%	0.3%	·
CC(C)Cn1c(-c2ccccc2F)n[nH]c1=S	-2.2%	-5.6	4.0%	3.3%	·	-3.3
O=C(NCc1ccc2c(c1)OCO2)c1ccc2c(c1)N(Cc1c(F)cccc1Cl)C(=O)CS2	?	-14.5	11.7µM*	10.6%	-77.0%	-4.8
Nc1nc(-c2ccc3c(c2)OCCO3)c(CC(=O)O)s1	14.0%	2.5	-4.1%	28.7%	-16.9%	5.7
COc1cccc(C(C(=O)NC(C)(C)C)N(Cc2ccc(F)cc2)C(=O)CCC(=O)Nc2cc(C)on2)c1OC (stereo not drawn)	2.1%	-14.5	13.1µM*	12.5%	?	-2.0
COCC(=O)n1nc(-c2ccccc2)nc1NCc1ccc(N(C)C)cc1	3.5%	64.9*	48.8%	-0.6%	?	37.8*
COC(=O)C[C@]1(C(=O)OC)CN(C#N)N(c2ccc(Cl)cc2)C12c1ccccc1-c1ccccc12	21.6%	-11.2	3.7µM*	-20.5%	3.7µM*	-7.7
S=C(NCC1CCCO1)NC1CCCC1 (stereo not drawn)	·	-3.7	2.4%	-0.6%	0.0%	-2.1
S=c1nc(C2CCCCC2)[nH][nH]1	5.1%	-10.3	6.2%	8.1%	·	2.6
COc1ccc(OC)c(NC(=O)CCCC(=O)NC2CCCCC2)c1	-2.5%	-9.7	6.1%	-5.5%	?	1.2
CCOc1ccc(CCNC(=O)C2CCN(S(=O)(=O)N3CCC(C)CC3)CC2)cc1OCC	6.1%	-14.7	-12.4%	2.1%	6.9%	-5.8
Cc1ccc(C2=NC3(CCCCC3)N=C2SCC(=O)Nc2ccc3c(c2)OCCO3)cc1	-10.9%	7.2	?	5.0%	-4.9%	1.7
COC(=O)C(C)n1cnc2c(nnn2-c2cccc(OC)c2)c1=O (stereo not drawn)	1.1%	41.0*	14.7%	2.6%	-8.9%	19.7*
COc1ccccc1NC(=O)/C=C/c1ccc(OC)c(S(=O)(=O)N2CCOCC2)c1	·	11.1	13.1µM*	-0.8%	-4.5%[5.75 µM]	7.2
O=C(COc1ccc(Cl)cc1)NCCS(=O)(=O)N1CCN(c2ccccc2F)CC1	10.1%	-9.8	-0.2%	9.7%	6.2%	0.2
O=C(O)CN1C(=O)C(=O)N(Cc2ccc(Cl)cc2Cl)C1=O	-2.1%	-4.3	·	8.3%	24.5%	1.3
O=C(NCc1n[nH]c(=S)n1-c1ccc([N+](=O)[O-])cc1)c1ccc(S(=O)(=O)N2CCOCC2)cc1	·	20.5	5.6%	-5.4%	6.57µM*	7.7
Cc1ccsc1/C=N/NC(=O)c1ccc2ccccc2c1	-18.7%	73.4*	2.3%	-5.1%	?	44.3*
Cc1sc2nc(-c3cccnc3)nc(Cl)c2c1-c1ccccc1	-29.2%	7.3	8.28µM*	-16.7%	?	11.3
CCOC(=O)C1CCCN(C(=O)c2ccc(S(=O)(=O)Nc3ccccc3OC)cc2)C1 (stereo not drawn)	·	·	11.7µM*	0.9%	?	·
COCCN(C(=O)CCc1nnc(Cc2c[nH]c3ccccc23)o1)C(C)C	11.4%	11.4	1.9%	4.1%	?	3.2
Cc1c(C(=O)c2ccccc2)oc2ccc3ccccc3c12	2.3%	105.7*	270.5%	0.3%	i	50.7*
